About 83,000 compounds went through this panel and 20% of them were active in at least one assay; those are over-represented in the sample as a whole.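 Note: values are percent growth. 100 is the growth of untreated cells, values between 100 and 0 indicate rising inhibition; between -100 and 0 indicates cell death.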 A number with no mark means an inactive call. The source made the active and inactive calls. Rule for the calls: active = growth percent below 10; inactive = the rest.
Legend:
Experiment in all cases: NCI-60 one-dose screen, 48 h (100 = growth as untreated, 0 = no growth, -100 = all killed)
Conditions in all cases: 10 µM unless noted
[1] = system: SK-MEL-2 melanoma
[2] = system: EKVX NSCLC
[3] = system: SN12C renal
[4] = system: UO-31 renal
[5] = system: TK-10 renal
[6] = system: ACHN renal
[7] = system: CAKI-1 renal
[8] = system: A498 renal
[9] = system: CCRF-CEM leukemia
[10] = system: MOLT-4 leukemia
[11] = system: SR leukemia
[12] = system: OVCAR-8 ovarian
[13] = system: OVCAR-5 ovarian
[14] = system: OVCAR-4 ovarian
[15] = system: SK-OV-3 ovarian
[16] = system: IGROV1 ovarian
[17] = system: OVCAR-3 ovarian
[18] = system: HS 578T breast
[19] = system: NCI/ADR-RES ovarian
[20] = system: RPMI-8226 leukemia

Structure (SMILES): COc1cccc(/C=C/C(=O)c2cc3c(N)c(C(=O)Nc4ccccc4C)sc3nc2C)c1
- growth [1]: 27.3%
- growth [2]: 91.7%
- growth [3]: 13.9%
- growth [4]: 38.5%
- growth [5]: 74.1%
- growth [6]: 56.1%
- growth [7]: 32.2%
- growth [8]: 75.7%
- growth [9]: 9.22% (active)
- growth [10]: 32.6%
- growth [11]: 10.8%
- growth [12]: -33.9% (active)
- growth [13]: 87.2%
- growth [14]: 70.9%
- growth [15]: 104%
- growth [16]: 19.4%
- growth [17]: 3.31% (active)
- growth [18]: 13.9%
- growth [19]: 10.1%

Structure (SMILES): Fc1ccc(COc2ccc(Nc3ncnc4sc5c(c34)CCCC5)cc2)cc1
- growth [1]: 84.4%
- growth [2]: 94.3%
- growth [3]: 81.1%
- growth [4]: 78.5%
- growth [5]: 84%
- growth [6]: 95.2%
- growth [7]: 99.6%
- growth [8]: 86.2%
- growth [9]: 97.6%
- growth [10]: 87.4%
- growth [11]: 95.8%
- growth [12]: 101%
- growth [13]: 112%
- growth [14]: 110%
- growth [15]: 92.6%
- growth [16]: 95.3%
- growth [17]: 93.2%
- growth [18]: 98.8%
- growth [19]: 95.9%

Structure (SMILES): C=C1C(=O)O[C@H]2[C@H]1CC/C(COC(=O)NCc1ccc(Cn3c(=O)sn(-c4ccc(OC)cc4)c3=O)cc1)=C\CC[C@@]1(C)O[C@@H]21
- growth [1]: 68.1%
- growth [2]: 97.1%
- growth [3]: 65.2%
- growth [4]: -14.6% (active)
- growth [5]: 1.08% (active)
- growth [6]: -8.56% (active)
- growth [7]: 55.9%
- growth [8]: 89.2%
- growth [9]: -34.7% (active)
- growth [10]: -12.2% (active)
- growth [11]: 27.3%
- growth [12]: 75.8%
- growth [13]: 83.6%
- growth [14]: 35.7%
- growth [15]: 105%
- growth [16]: 46.7%
- growth [17]: -27.1% (active)
- growth [18]: 90.7%
- growth [19]: 95.8%

Structure (SMILES): COc1cc(C(=O)c2c(N)ncn2-c2ccccc2)cc(OC)c1OC
- growth [1]: 104%
- growth [2]: 102%
- growth [3]: 88.2%
- growth [4]: 81.2%
- growth [5]: 106%
- growth [6]: 102%
- growth [7]: 92.3%
- growth [8]: 90.2%
- growth [9]: 92.5%
- growth [10]: 109%
- growth [11]: 122%
- growth [20]: 136%
- growth [12]: 101%
- growth [13]: 102%
- growth [15]: 95.4%
- growth [16]: 88.1%
- growth [17]: 99.2%
- growth [18]: 98.5%
- growth [19]: 82.5%

Structure (SMILES): Cn1c(O)c(C(/C=C/c2ccccc2)=Nc2ccccc2N)c(=O)n(C)c1=O
- growth [1]: 129%
- growth [2]: 82%
- growth [3]: 96.1%
- growth [4]: 83.4%
- growth [5]: 134%
- growth [6]: 99.3%
- growth [7]: 102%
- growth [8]: 130%
- growth [9]: 67.3%
- growth [10]: -43.5% (active)
- growth [11]: -19.7% (active)
- growth [12]: 107%
- growth [13]: 83.4%
- growth [14]: 101%
- growth [15]: 110%
- growth [16]: 77.4%
- growth [17]: 105%
- growth [18]: 110%
- growth [19]: 96.5%

Structure (SMILES): CCN1C(=O)N(CC)C2C1NN=C1SCC(=O)N12 (configuration not stated)
- growth [1]: 106%
- growth [2]: 86.8%
- growth [3]: 78.9%
- growth [4]: 58.8%
- growth [5]: 104%
- growth [6]: 84.2%
- growth [7]: 89.2%
- growth [8]: 112%
- growth [9]: 40%
- growth [10]: 57.2%
- growth [11]: 95.7%
- growth [20]: 80.6%
- growth [12]: 66.3%
- growth [13]: 95.8%
- growth [15]: 105%
- growth [16]: 27.2%
- growth [17]: 24.5%
- growth [18]: 98.4%
- growth [19]: 84.6%

Structure (SMILES): COP(=O)(OC)c1nnn(-c2cccc([N+](=O)[O-])c2)c1C
- growth [1]: 106%
- growth [2]: 106%
- growth [3]: 104%
- growth [4]: 84.5%
- growth [5]: 99%
- growth [6]: 106%
- growth [7]: 97.2%
- growth [8]: 101%
- growth [9]: 104%
- growth [10]: 101%
- growth [11]: 104%
- growth [20]: 103%
- growth [12]: 101%
- growth [13]: 104%
- growth [15]: 123%
- growth [16]: 110%
- growth [17]: 111%
- growth [18]: 102%
- growth [19]: 103%

Structure (SMILES): CC1(C)CC[C@]2(C(=O)N3CCOCC3)CC[C@]3(C)C(=CC[C@@H]4[C@@]5(C)C/C(=C/c6ccncc6)C(=O)C(C)(C)[C@@H]5CC[C@]43C)[C@@H]2C1
- growth [1]: -6.74% (active)
- growth [2]: 14.5%
- growth [3]: 18%
- growth [4]: 11%
- growth [5]: 35.9%
- growth [6]: 15.6%
- growth [7]: 16.7%
- growth [8]: -20.3% (active)
- growth [9]: -6.27% (active)
- growth [10]: -16.9% (active)
- growth [11]: -31.3% (active)
- growth [12]: 34%
- growth [13]: 30.3%
- growth [14]: 14.2%
- growth [15]: 28.9%
- growth [16]: 33.1%
- growth [17]: 16.1%
- growth [19]: 26.2%

Structure (SMILES): O=C1OCC2=C1C(c1cccc(F)c1)c1cc3c(cc1N2CCO)OCO3 (configuration not stated)
- growth [1]: 26%
- growth [2]: 46.1%
- growth [3]: 48.3%
- growth [4]: 36.9%
- growth [5]: 52.3%
- growth [6]: 34.5%
- growth [7]: 23.8%
- growth [8]: 3.08% (active)
- growth [9]: 7.3% (active)
- growth [10]: 25.6%
- growth [11]: 16.7%
- growth [20]: 17.5%
- growth [12]: 34.5%
- growth [13]: 63.6%
- growth [15]: 19.5%
- growth [16]: 40%
- growth [17]: 2.41% (active)
- growth [18]: 17.8%
- growth [19]: 25.4%

Structure (SMILES): COC(=O)c1nc(-c2ccccc2)oc1S(=O)(=O)N1CCC(C(N)=O)CC1
- growth [1]: 91.2%
- growth [2]: 69.7%
- growth [3]: 83.6%
- growth [4]: 55.3%
- growth [5]: 23.2%
- growth [6]: 39.6%
- growth [7]: 49.5%
- growth [8]: 87.4%
- growth [9]: -3.72% (active)
- growth [10]: 1.95% (active)
- growth [11]: -3.16% (active)
- growth [12]: 83.7%
- growth [13]: 76.7%
- growth [14]: 61.2%
- growth [15]: 101%
- growth [16]: 51.4%
- growth [17]: 16.2%
- growth [18]: 86.7%
- growth [19]: 111%

Structure (SMILES): Cc1ccc(N=Nc2c(N)nn(-c3ccccc3)c2N)cc1
- growth [1]: 41.2%
- growth [2]: 29.9%
- growth [3]: 45.4%
- growth [4]: 45.1%
- growth [5]: 43.6%
- growth [6]: 47.6%
- growth [7]: -2.05% (active)
- growth [8]: 49.9%
- growth [9]: 8.89% (active)
- growth [10]: 23.5%
- growth [11]: -16.6% (active)
- growth [12]: 41.6%
- growth [13]: 55.3%
- growth [14]: 75%
- growth [15]: 37.2%
- growth [16]: 48.3%
- growth [17]: 0.588% (active)
- growth [18]: 36.1%
- growth [19]: -5.12% (active)

Structure (SMILES): Cc1ccc(S(=O)(=O)n2cc(C3C(Cl)C(=O)N3c3ccc(N4CCOCC4=O)cc3)c3ccccc32)cc1 (configuration not stated)
- growth [1]: 74.7%
- growth [2]: 72.6%
- growth [3]: 44.5%
- growth [4]: 37.6%
- growth [5]: 88%
- growth [6]: 71.4%
- growth [7]: 24.9%
- growth [8]: 65.8%
- growth [9]: 29.5%
- growth [10]: 47.5%
- growth [11]: 24.6%
- growth [12]: 55.5%
- growth [13]: 78.5%
- growth [14]: 52.4%
- growth [15]: 93.9%
- growth [16]: 72.6%
- growth [17]: 30.4%
- growth [18]: 41.8%
- growth [19]: 32.6%

Structure (SMILES): CO[C@H](C(=O)[C@@H](O)[C@@H](C)O)[C@@H]1Cc2cc3cc(O[C@H]4C[C@@H](O[C@H]5C[C@@H](O)[C@H](O)C(C)O5)[C@H](O)C(C)O4)c(C)c(O)c3c(O)c2C(=O)[C@H]1O[C@H]1C[C@@H](O[C@H]2C[C@@H](O[C@H]3C[C@@H](OC)[C@H](O)C(C)O3)[C@@H](O)C(C)O2)C(O)(O)C(C)O1 (some centres not stated)
- growth [1]: -79.2% (active)
- growth [2]: 18%
- growth [3]: 8.08% (active)
- growth [4]: 3.17% (active)
- growth [5]: 12.1%
- growth [6]: 0.683% (active)
- growth [7]: 6.9% (active)
- growth [8]: -35.7% (active)
- growth [9]: 34.2%
- growth [10]: 18%
- growth [11]: 13.5%
- growth [20]: 9.26% (active)
- growth [12]: 9.53% (active)
- growth [13]: 14.5%
- growth [15]: 14.6%
- growth [16]: 22.3%
- growth [17]: 9.32% (active)
- growth [18]: 25.3%
- growth [19]: 87.3%

Structure (SMILES): CCOC(=O)c1c(NC(=O)c2ccc(OC)cc2)sc2c(CN(C)C)c(O)ccc12
- growth [1]: 105%
- growth [2]: 95.9%
- growth [3]: 77.5%
- growth [4]: 88.8%
- growth [5]: 94.4%
- growth [6]: 6.26% (active)
- growth [7]: 72.3%
- growth [8]: 68.9%
- growth [9]: 56.6%
- growth [10]: 61.2%
- growth [11]: -21.5% (active)
- growth [20]: 15.8%
- growth [12]: 84.2%
- growth [13]: 90.6%
- growth [15]: 99.6%
- growth [16]: 90.7%
- growth [17]: 106%
- growth [19]: 84.5%

Structure (SMILES): COc1ccc2c(O)c(/C=C3\N=Nc4ccccc43)oc2c1C[C@H]1CCNC[C@H]1F
- growth [1]: 83.1%
- growth [2]: 40%
- growth [3]: 45.2%
- growth [4]: 45.3%
- growth [5]: 65.4%
- growth [6]: 42.8%
- growth [7]: 31%
- growth [8]: 39.9%
- growth [9]: 47.9%
- growth [10]: 24.2%
- growth [11]: -23.4% (active)
- growth [20]: 60.4%
- growth [12]: 61%
- growth [13]: 35.4%
- growth [15]: 69%
- growth [16]: 62.7%
- growth [17]: 66.4%
- growth [18]: 54.7%
- growth [19]: 82.4%

Structure (SMILES): O=C(CSc1nc2ccc([N+](=O)[O-])cc2[nH]1)Nc1cccc([N+](=O)[O-])c1
- growth [1]: 49.2%
- growth [2]: 48.8%
- growth [3]: 49.6%
- growth [4]: 33.4%
- growth [5]: 69.5%
- growth [6]: 62.5%
- growth [7]: 41.2%
- growth [8]: 31.7%
- growth [9]: 40.8%
- growth [10]: 43.6%
- growth [11]: 41.1%
- growth [20]: 11.9%
- growth [12]: 60%
- growth [13]: 82.6%
- growth [15]: 55.8%
- growth [16]: 59.1%
- growth [17]: 38.9%
- growth [18]: 66.9%
- growth [19]: 66.9%

Reference: PubChem BioAssay (NCI)
